This note sets out measurements from the supplement of paper PMC10037445.

In experiment [1] the test system is RAW-Dual. The experiment in a line: NF-kB SEAP reporter activity, fold change vs agonist alone; higher = enhanced NF-kB activity. As to conditions: library stock concentration (final ~1000-fold dilution): 10 mM. Put shortly: (§1)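 RAW-Dual macrophages (50,000 cells/well in DMEM, 384-well plates) received 50 nL of library stock by pin tool, then a PRR agonist 1 h later, and were kept at 37 °C, 5% CO2. After 20 hours, supernatant was read for IRF by QuantiLuc luminescence and for NF-κB by QuantiBlue absorbance at 620 nm. Reporter activity is fold change over agonist-alone wells. Cytotoxic wells had IncuCyte confluency below 70% of agonist controls in both mask sets.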

The subject of experiment [2] is RAW-Dual. Nature of the experiment: NF-kB SEAP reporter activity, fold change vs agonist alone; cytotoxicity flag (confluency mask): not cytotoxic; higher = enhanced NF-kB activity. The gist of the method:
as §1

For experiment [3], the system named is RAW-Dual. Nature of the experiment: NF-kB SEAP reporter activity, fold change vs agonist alone; cytotoxicity flag (confluency mask): cytotoxic (confluency <70% of control); higher = enhanced NF-kB activity. The gist of the method:
as §1

[4] abbreviates: cytotoxicity flag (confluency mask): not cytotoxic, agonist: Imiquimod (TLR7) […].
The mark [5] stands for this setting: cytotoxicity flag (confluency mask): not cytotoxic, agonist: MPLA (TLR4) […].
[6] abbreviates: agonist: ODN 1826 (TLR9) 0.5 ug/mL.
Setting [7] is: agonist: Pam2CSK4 (TLR2/6) 0.1 ug/mL.
Setting [8] is: agonist: Pam3CSK4 (TLR2/1) 0.1 ug/mL.
The mark [9] stands for this setting: cytotoxicity flag (confluency mask): cytotoxic (confluency <70% of control), agonist: Imiquimod (TLR7) […].
Setting [10] is: cytotoxicity flag (confluency mask): cytotoxic (confluency <70% of control), agonist: MPLA (TLR4) […].

Several values for one entry are separate records, joined by “and”; a condition that tells them apart may be missing. Equal values may be shown once. In all, about 2,900 compounds were measured (“NF-kB SEAP reporter activity, fold change vs agonist alone”: median about 0.99, highest 2% from about 2.6 on). This is one part of a sample in which the highest values are shown more often than they occur.

`COc1ccc(CNC(=O)CCl)cc1OC`: the results for the “NF-kB SEAP reporter activity” value in the experiment with RAW-Dual [1] (setting [4]) and in the experiment with RAW-Dual [1] (setting [5]) were 1.02 and 0.962, respectively.
For `COc1ccc(CNC(=O)CCl)cc1OC` (library stock concentration (final ~1000-fold dilution): 10 mM), the “NF-kB SEAP reporter activity” value in the experiment on RAW-Dual [2] (agonist: LPS (TLR4) 0.1 ug/mL) was found to be 0.67; in the experiment on RAW-Dual [2] (setting [6]), 0.674; in the experiment with RAW-Dual [2] (setting [7]) it was 0.728; with RAW-Dual [2] (setting [8]), 0.679.
In the same order, the values of `COc1cc(OC)c(C=CS(=O)(=O)Cc2ccc(OC)c(NCC(=O)O)c2)c(OC)c1` (library stock concentration (final ~1000-fold dilution): 10 mM) are 4.24, 3.24, 2.21 and 2.56.
For `COc1cc(OC)c(C=CS(=O)(=O)Cc2ccc(OC)c(NCC(=O)O)c2)c(OC)c1`, the “NF-kB SEAP reporter activity” value in the experiment with RAW-Dual [1] (setting [4]) is 2.64; in the experiment on RAW-Dual [1] (setting [5]), 2.27.
On to `CC(=O)C1CCC2C3CCC4=CC(=O)CCC4(C)C3CCC12C` (stereo unspecified), for which the “NF-kB SEAP reporter activity” value in the experiment on RAW-Dual [1] (setting [4]) amounted to 0.441; with RAW-Dual [1] (setting [5]), 1.06.
Consider `CC(=O)C1CCC2C3CCC4=CC(=O)CCC4(C)C3CCC12C` (stereo unspecified) (library stock concentration (final ~1000-fold dilution): 10 mM), for which the “NF-kB SEAP reporter activity” value was 0.981 in the experiment on RAW-Dual [2] (agonist: LPS (TLR4) 0.1 ug/mL), 1.06 in the experiment with RAW-Dual [2] (setting [6]), 1.38 with RAW-Dual [2] (setting [7]) and 1.51 with RAW-Dual [2] (setting [8]).
Turning to `Cc1ccc(/C=N/NC(=O)c2ccccc2Oc2ccccc2)o1`, the “NF-kB SEAP reporter activity” value was determined as 0.972 with RAW-Dual [1] (setting [4]) and 1.09 in the experiment with RAW-Dual [1] (setting [5]).
Consider `O=C(N/N=C/c1ccc([N+](=O)[O-])o1)c1ccc(O)cc1`, for which the results for the “NF-kB SEAP reporter activity” value with RAW-Dual [1] (setting [9]) and in the experiment on RAW-Dual [1] (setting [10]) were 2.58 and 2.03, respectively.
As to `O=C1CN(/N=C/c2ccc([N+](=O)[O-])o2)C(=O)N1`, the “NF-kB SEAP reporter activity” value in the experiment with RAW-Dual [1] (setting [4]) was 0.924; in the experiment with RAW-Dual [1] (setting [5]) it was 0.948.
Regarding `O=C(N/N=C/c1ccc([N+](=O)[O-])o1)c1ccc(O)cc1` (library stock concentration (final ~1000-fold dilution): 10 mM), the “NF-kB SEAP reporter activity” value in the experiment on RAW-Dual [3] (agonist: LPS (TLR4) 0.1 ug/mL) came to 3.8; in the experiment with RAW-Dual [3] (setting [6]) it was 1.64; in the experiment on RAW-Dual [3] (setting [7]) it was 1.38; in the experiment on RAW-Dual [3] (setting [8]), 1.55.
Consider `Cc1ccc(/C=N/NC(=O)c2ccccc2Oc2ccccc2)o1` (library stock concentration (final ~1000-fold dilution): 10 mM), for which the “NF-kB SEAP reporter activity” value in the experiment on RAW-Dual [2] (agonist: LPS (TLR4) 0.1 ug/mL) worked out at 1.08; in the experiment with RAW-Dual [2] (setting [6]), 0.922; with RAW-Dual [2] (setting [7]), 0.955; with RAW-Dual [2] (setting [8]), 1.31.
In the same order, the values of `O=C1CN(/N=C/c2ccc([N+](=O)[O-])o2)C(=O)N1` (library stock concentration (final ~1000-fold dilution): 10 mM) are 1.09, 0.855, 1.1 and 1.11.
With `COC1/C=C\C=C(/C)C(=O)NC2=CC(=O)C(NCCN(C)C)=C(CC(C)CC(OC)C(O)C(C)/C=C(\C)C1OC(N)=O)C2=O.Cl` (stereo unspecified) (library stock concentration (final ~1000-fold dilution): 10 mM), the “NF-kB SEAP reporter activity” value in the experiment on RAW-Dual [2] (agonist: LPS (TLR4) 0.1 ug/mL) turned out to be 0.267; with RAW-Dual [2] (setting [6]), 0.313; in the experiment on RAW-Dual [2] (setting [7]), 0.154; in the experiment with RAW-Dual [2] (setting [8]), 0.199.
On to `COC1/C=C\C=C(/C)C(=O)NC2=CC(=O)C(NCCN(C)C)=C(CC(C)CC(OC)C(O)C(C)/C=C(\C)C1OC(N)=O)C2=O.Cl` (stereo unspecified), for which the “NF-kB SEAP reporter activity” value in the experiment on RAW-Dual [1] (setting [4]) stood at 0.497; in the experiment on RAW-Dual [1] (setting [5]), 0.345.
Consider `CC(C)NCC(C(=O)N1CCN(c2ncnc3c2C(C)CC3O)CC1)c1ccc(Cl)cc1` (stereo unspecified) (library stock concentration (final ~1000-fold dilution): 10 mM), for which the “NF-kB SEAP reporter activity” value came out at 0.942 in the experiment on RAW-Dual [2] (agonist: LPS (TLR4) 0.1 ug/mL), 0.996 in the experiment on RAW-Dual [2] (setting [6]), 1.15 in the experiment with RAW-Dual [2] (setting [7]) and 1.11 in the experiment with RAW-Dual [2] (setting [8]).
For `CC(C)NCC(C(=O)N1CCN(c2ncnc3c2C(C)CC3O)CC1)c1ccc(Cl)cc1` (stereo unspecified), the “NF-kB SEAP reporter activity” value was 1.27 in the experiment with RAW-Dual [1] (setting [4]) and 1.13 in the experiment on RAW-Dual [1] (setting [5]).
On to `C=CC(=O)N1CCCC(n2nc(-c3ccc(Oc4ccccc4)cc3)c(C(N)=O)c2N)C1` (stereo unspecified) (library stock concentration (final ~1000-fold dilution): 10 mM), for which the “NF-kB SEAP reporter activity” value in the experiment on RAW-Dual [2] (agonist: LPS (TLR4) 0.1 ug/mL) is 0.404; in the experiment with RAW-Dual [2] (setting [6]), 0.546; in the experiment with RAW-Dual [2] (setting [7]), 0.224; in the experiment with RAW-Dual [2] (setting [8]) it was 0.272.
On to `C=CC(=O)N1CCCC(n2nc(-c3ccc(Oc4ccccc4)cc3)c(C(N)=O)c2N)C1` (stereo unspecified), for which the “NF-kB SEAP reporter activity” value in the experiment with RAW-Dual [1] (setting [4]) is 0.67; with RAW-Dual [1] (setting [5]), 0.637.
Consider `Cl.NC(=O)c1cnc(NC2CCCCC2N)nc1Nc1cccc(-n2nccn2)c1` (stereo unspecified), for which the figures for the “NF-kB SEAP reporter activity” value with RAW-Dual [1] (setting [9]) and in the experiment on RAW-Dual [1] (setting [10]) were 0.258 and 0.336, respectively.
On to `Cl.NC(=O)c1cnc(NC2CCCCC2N)nc1Nc1cccc(-n2nccn2)c1` (stereo unspecified) (library stock concentration (final ~1000-fold dilution): 10 mM), for which the “NF-kB SEAP reporter activity” value was 0.377 in the experiment with RAW-Dual [3] (agonist: LPS (TLR4) 0.1 ug/mL), 0.204 in the experiment with RAW-Dual [3] (setting [6]), 0.315 in the experiment on RAW-Dual [3] (setting [7]) and 0.248 in the experiment with RAW-Dual [3] (setting [8]).
As to `O=C(O)CCc1c[nH]c2ccccc12` (library stock concentration (final ~1000-fold dilution): 10 mM), the “NF-kB SEAP reporter activity” value is 1.08 in the experiment with RAW-Dual [2] (agonist: LPS (TLR4) 0.1 ug/mL), 1.06 in the experiment with RAW-Dual [2] (setting [6]), 1.03 in the experiment on RAW-Dual [2] (setting [7]) and 0.898 in the experiment with RAW-Dual [2] (setting [8]).
With `O=C(O)CCc1c[nH]c2ccccc12`, the “NF-kB SEAP reporter activity” value in the experiment on RAW-Dual [1] (setting [4]) is 0.934; in the experiment on RAW-Dual [1] (setting [5]), 0.964.
As to `OCc1c[nH]c2ccccc12` (library stock concentration (final ~1000-fold dilution): 10 mM), the “NF-kB SEAP reporter activity” value is 1.1 and 1.21 with RAW-Dual [2] (agonist: LPS (TLR4) 0.1 ug/mL); 0.998 and 1.05 in the experiment with RAW-Dual [2] (setting [6]); 1.03 and 1 in the experiment with RAW-Dual [2] (setting [7]); 1.29 and 1.17 in the experiment with RAW-Dual [2] (setting [8]).
Regarding `O=C(/C=C/c1ccc(CN(CCO)CCc2c[nH]c3ccccc23)cc1)NO`, the entries for the “NF-kB SEAP reporter activity” value in the experiment on RAW-Dual [1] (setting [9]) and in the experiment with RAW-Dual [1] (setting [10]) were 2.64 and 2.71, respectively.
As to `OCc1c[nH]c2ccccc12`, the “NF-kB SEAP reporter activity” value with RAW-Dual [1] (setting [5]) worked out at 1.03.
On to `O=C(/C=C/c1ccc(CN(CCO)CCc2c[nH]c3ccccc23)cc1)NO` (library stock concentration (final ~1000-fold dilution): 10 mM), for which the “NF-kB SEAP reporter activity” value with RAW-Dual [3] (agonist: LPS (TLR4) 0.1 ug/mL) amounted to 5.57; in the experiment on RAW-Dual [3] (setting [6]), 1.51; in the experiment with RAW-Dual [3] (setting [7]) it was 1.46; in the experiment on RAW-Dual [3] (setting [8]), 1.68.
As to `CCOC1OC(=O)CC1NC(=O)C1CCCN1C(=O)C(NC(=O)c1ccc(N)c(Cl)c1)C(C)(C)C` (stereo unspecified) (library stock concentration (final ~1000-fold dilution): 10 mM), the “NF-kB SEAP reporter activity” value with RAW-Dual [2] (agonist: LPS (TLR4) 0.1 ug/mL) amounted to 0.973; in the experiment on RAW-Dual [2] (setting [6]), 1; in the experiment on RAW-Dual [2] (setting [7]) it was 1; in the experiment on RAW-Dual [2] (setting [8]), 0.976.
